Source: the antibiotic and cytotoxicity screens of Wong et al. (2023)
The whole screen tested about 39,000 compounds, of which about 3,300 (8.5%) were called active. Only a selection was taken, and actives are over-represented in it overall.

Tested on: HepG2
Assay: cytotoxicity call (relative viability < 0.9)
Settings: 10 µM

Row | Compound | cytotoxicity call
1 | COc1ccc(-c2cnc3c(c2)C(=O)N([C@@H](C)CO)C[C@@H](C)[C@H](CN(C)C(=O)C2CCOCC2)O3)cc1 | inactive
2 | CC(C)NC(=O)Nc1ccc2c(c1)C(=O)N([C@@H](C)CO)C[C@H](C)[C@H](CN(C)Cc1ccc(C(F)(F)F)cc1)OCCCC[C@@H](C)O2 | active
3 | C[C@@H]1CCCCO[C@H](CN(C)C(=O)Nc2ccc(F)cc2)[C@@H](C)CN([C@@H](C)CO)C(=O)c2cc(NC(=O)Cc3ccccc3)ccc2O1 | inactive
4 | COc1ccccc1CN1C(=O)c2ccccc2[C@@]2(Cc3ccccc3N(C3CC3)C2=O)[C@@H]1c1ccc(CO)cc1 | inactive
5 | C[C@H]1CN([C@@H](C)CO)C(=O)c2cc(NC(=O)Nc3ccc4c(c3)OCO4)ccc2O[C@@H]1CN(C)Cc1ccc(C(F)(F)F)cc1 | inactive
6 | [Fe+3].CC/1=C(CCC(=O)O)/C/2=C/c3[nH]c(c(c3CCC(=O)O)C)/C=C/3\N=C(/C=C/4\N=C(\C=C1/N2)C(=C4C)C=C)C(=C3C)C=C | active
7 | S=C(Nc1ccccc1)Nc1ccc2c(c1)oc1ccccc12 | inactive
8 | Cc1ccc(S(=O)(=O)N[C@@H](Cc2ccccc2)C(=O)NCCn2cc(-c3cccc(/C=C/C(=O)NO)c3)nn2)cc1 | inactive
9 | COc1ccc2c3c(n(c2c1)C)[C@H](CO)N(C[C@]13CN(C1)C(=O)Nc1cccc(c1)F)C(=O)CN1CCOCC1 | inactive
10 | CC(C)CC#Cc1ccc2c(c1)O[C@H](CN(C)S(=O)(=O)c1ccc(F)cc1)[C@@H](C)CN([C@@H](C)CO)S2(=O)=O | inactive
11 | C=CC1=C(C)C(=Cc2[nH]c(Cc3[nH]c(C=C4NC(=O)C(C)=C4C=C)c(C)c3CCC(=O)O)c(CCC(=O)O)c2C)NC1=O | inactive
12 | C[C@@H]1CCCCO[C@H](CN(C)Cc2ccncc2)[C@H](C)CN([C@@H](C)CO)C(=O)c2cc(NC(=O)CCC(F)(F)F)ccc2O1 | inactive
13 | COc1ccc(NC(=O)Nc2ccc3c(c2)[C@@H]2C[C@@H](CC(=O)NCC(F)(F)F)O[C@@H](CO)[C@@H]2O3)cc1 | inactive
14 | CNC[C@H]1Oc2c(NS(=O)(=O)c3cn(C)cn3)cccc2C(=O)N([C@@H](C)CO)C[C@H]1C | inactive
15 | COc1ccc(NC(=O)Nc2ccc3c(c2)C(=O)N([C@H](C)CO)C[C@@H](C)[C@H](CN(C)C(=O)Nc2ccc4c(c2)OCO4)OCCCC[C@@H](C)O3)cc1 | inactive
16 | CCc1nc2ccc(C(=O)N3CCN(S(=O)(=O)CC)CC3)cn2c1N(C=O)Cc1ccc(OC)cc1 | inactive
17 | C[C@@H]1CN([C@@H](C)CO)S(=O)(=O)c2ccc(C#Cc3ccccc3F)cc2O[C@@H]1CN(C)CC1CCOCC1 | inactive
18 | C[C@H](CO)N1C[C@H](C)[C@@H](CN(C)C(=O)Nc2cccc3ccccc23)OCCCC[C@H](C)Oc2ccc(NC(=O)Nc3cccc4ccccc34)cc2C1=O | inactive
19 | C[C@@H]1CN([C@@H](C)CO)C(=O)Cc2cc(NC(=O)Nc3cccc4ccccc34)ccc2O[C@@H]1CN(C)Cc1ccccc1 | active
20 | C[C@H]1CN([C@@H](C)CO)C(=O)Cc2cc(NC(=O)Nc3cccc4ccccc34)ccc2O[C@H]1CN(C)C(=O)Nc1ccc(F)cc1 | inactive
21 | O=C(C[C@H]1C[C@H]2c3cc(NC(=O)Nc4ccc(C(F)(F)F)cc4)ccc3O[C@H]2[C@H](CO)O1)NCCc1ccccc1 | inactive
22 | CCN1CCN(C2=C(NS(=O)(=O)c3ccc(Br)cc3)C(=O)c3ccccc3C2=O)CC1 | active

Row | Compound | cytotoxicity call
23 | C=CCC[C@H](Cc1ccc(F)cc1)C(=O)OC[C@@H](NC(=O)[C@@H](CC=C)CC(=O)N[C@@H](CO)Cc1ccccc1)C(C)(C)C | active
24 | C[C@H](CO)N1C[C@H](C)[C@@H](CN(C)C(=O)Nc2ccc(C(F)(F)F)cc2)Oc2c(NC(=O)c3ccc(-c4nccs4)cc3)cccc2C1=O | inactive
25 | C[C@@H]1CCCCO[C@H](CN(C)C(=O)Nc2ccc(F)cc2)[C@@H](C)CN([C@@H](C)CO)C(=O)c2cc(NC(=O)NC3CCCCC3)ccc2O1 | inactive
26 | C[C@H]1CN([C@@H](C)CO)C(=O)Cc2cc(NC(=O)Nc3ccc(C(F)(F)F)cc3)ccc2O[C@H]1CN(C)Cc1ccncc1 | active
27 | C[C@@H]1CN([C@H](C)CO)C(=O)c2cc(C3=CCCC3)cnc2O[C@@H]1CN(C)S(=O)(=O)c1cn(C)cn1 | inactive
28 | CC(C)NC(=O)Nc1ccc2c(c1)C(=O)N([C@@H](C)CO)C[C@H](C)[C@H](CN(C)C(=O)NC1CCCCC1)O2 | inactive
29 | Cc1noc(C)c1S(=O)(=O)Nc1cccc2c1O[C@@H](CN(C)S(C)(=O)=O)[C@@H](C)CN([C@H](C)CO)C2=O | inactive
30 | COc1cccc(NC(=O)N(C)C[C@@H]2Oc3ncc(C#Cc4cccnc4)cc3C(=O)N([C@H](C)CO)C[C@@H]2C)c1 | inactive
31 | C[C@@H]1CCCCO[C@@H](CN(C)S(=O)(=O)c2cccs2)[C@H](C)CN([C@H](C)CO)C(=O)c2cc(NC(=O)Cc3ccccc3)ccc2O1 | active
32 | CCCOc1ccc(S(=O)(=O)NCC[C@@H]2CCCN2C)cc1-c1nc2c(CCC)nn(C)c2c(=O)[nH]1 | inactive
33 | O=C(C[C@@H]1CC[C@H]2[C@@H](COC[C@@H](O)CN2S(=O)(=O)c2ccc(Cl)cc2)O1)N[C@H]1CCN(Cc2ccccc2)C1 | inactive
34 | CC(C)NC(=O)N(C)C[C@@H]1OCCCC[C@H](C)Oc2ccc(NC(=O)Nc3ccc(F)cc3)cc2C(=O)N([C@@H](C)CO)C[C@H]1C | inactive
35 | CC(C)NC(=O)N(C)C[C@H]1Oc2c(NS(=O)(=O)c3ccccc3)cccc2C(=O)N([C@H](C)CO)C[C@H]1C | active
36 | C/C=C/c1ccc(OC)cc1 | inactive
37 | O=C(C[C@@H]1CC[C@@H]2[C@H](COC[C@H](O)CN2S(=O)(=O)c2ccc(Oc3ccccc3)cc2)O1)NC1CCC1 | inactive
38 | COc1ccc([C@H]([C@@H](O)Cc2ccccc2)N(C/C=C/[C@@H](O)c2ccccc2)[C@@H](Cc2ccccc2)C(OC)OC)cc1 | inactive
39 | CC(C)NC(=O)N(C)C[C@H]1Oc2c(NS(=O)(=O)c3ccc(F)cc3)cccc2C(=O)N([C@H](C)CO)C[C@H]1C | inactive
40 | C[C@H](CO)N1C[C@H](C)[C@H](CN(C)Cc2ccc(C(F)(F)F)cc2)Oc2c(NS(C)(=O)=O)cccc2C1=O | inactive
41 | C[C@H](CO)N1C[C@H](C)[C@@H](CN(C)Cc2ccc(-c3ccccc3)cc2)Oc2ccc(NC(=O)Nc3cccc4ccccc34)cc2C1=O | inactive
42 | O=C(CCCCCC(=O)Nc1ccccc1O)N/N=C/[C@H](O)[C@@H](O)[C@@H](O)[C@H](O)C(=O)O | inactive
43 | C[C@@H]1CCCCO[C@@H](CN(C)C(=O)Nc2cccc3ccccc23)[C@@H](C)CN([C@H](C)CO)C(=O)c2cc(NS(=O)(=O)c3cccs3)ccc2O1 | inactive
44 | C[C@H]1CCCCO[C@H](CN(C)Cc2ccccc2)[C@@H](C)CN([C@@H](C)CO)C(=O)c2cc(NC(=O)Cc3ccccc3)ccc2O1 | inactive
